Reference: PubChem BioAssay (NCATS)
Inconclusive results are not listed. The source made the active and inactive calls. Unless noted, calls follow the shape of the dose curve; as a rule, active = well fitted curve in either direction with a large enough effect (not every such curve was filed as active); inconclusive = small, poorly fitted or top-dose-only effect, or another doubt; inactive = flat fitted curve, though single readings scatter.

Columns and labels:
[1] = AP1 Signaling Pathway (AID 357); conditions: ME-180 AP-1-bla reporter, EGF-induced, beta-lactamase ratio, 5 h; at 17.2 µM (top of the series) unless noted; also: % is scaled to controls: 0 for no effect and ±100 for the full control effect
How it was run: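 Modulation of EGF-driven AP-1 transcription was assessed with a beta-lactamase reporter in ME-180 cells. Compound and EC50 EGF were co-incubated 5 hours at 37 °C before 2.5-hour CCF4 loading at room temperature and dual-emission reading.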

[2] = NFAT Signaling Pathway (AID 444); conditions: Jurkat NFAT-bla M1, carbachol, beta-lactamase ratio, 5 h; at 17.2 µM (top of the series) unless noted;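 also: carbachol stimulus at about its EC50 of 1 µM final; % is scaled to controls: 0 for no effect and ±100 for the full control effect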
How it was run: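 Jurkat cells carrying an NFAT-driven β-lactamase reporter and co-transfected muscarinic M1 receptor were treated with compound plus carbachol (1 uM final, an EC50 level) for 5 h at 37 °C. CCF4 loading followed for 1 h at RT; 460/530 nm ratio gave %activity.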

[3] = Stat Signaling Pathway (AID 446); conditions: ME-180 (cervical carcinoma) SIE beta-lactamase reporter, IL-6 stimulated, 5 h; at 17.2 µM (top of the series) unless noted;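 also: ME-180 cervical cancer cells given 40 pM IL-6 alongside compound; SIE-controlled beta-lactamase reporter measured as 460/530 nm FRET emission ratio; % is scaled to controls: 0 for no effect and ±100 for the full control effect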
How it was run: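 IL-6/STAT signaling read in ME-180 cells via an SIE beta-lactamase reporter. Stimulus was 40 pM IL-6 (its AC50) for 5 hrs, so both activation and inhibition register.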

[4] = molecular target: Glucocorticoid receptor (Homo sapiens) (UniProt P04150); assay: GR-GFP Redistribution (AID 450;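 active = compounds whose dose series gives a full or clear partial fitted curve of increased nuclear translocation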; also: potency is read from the fitted curve at half-maximal effect)
Chain of Glucocorticoid receptor (Homo sapiens) (P04150 whole entry, looked up): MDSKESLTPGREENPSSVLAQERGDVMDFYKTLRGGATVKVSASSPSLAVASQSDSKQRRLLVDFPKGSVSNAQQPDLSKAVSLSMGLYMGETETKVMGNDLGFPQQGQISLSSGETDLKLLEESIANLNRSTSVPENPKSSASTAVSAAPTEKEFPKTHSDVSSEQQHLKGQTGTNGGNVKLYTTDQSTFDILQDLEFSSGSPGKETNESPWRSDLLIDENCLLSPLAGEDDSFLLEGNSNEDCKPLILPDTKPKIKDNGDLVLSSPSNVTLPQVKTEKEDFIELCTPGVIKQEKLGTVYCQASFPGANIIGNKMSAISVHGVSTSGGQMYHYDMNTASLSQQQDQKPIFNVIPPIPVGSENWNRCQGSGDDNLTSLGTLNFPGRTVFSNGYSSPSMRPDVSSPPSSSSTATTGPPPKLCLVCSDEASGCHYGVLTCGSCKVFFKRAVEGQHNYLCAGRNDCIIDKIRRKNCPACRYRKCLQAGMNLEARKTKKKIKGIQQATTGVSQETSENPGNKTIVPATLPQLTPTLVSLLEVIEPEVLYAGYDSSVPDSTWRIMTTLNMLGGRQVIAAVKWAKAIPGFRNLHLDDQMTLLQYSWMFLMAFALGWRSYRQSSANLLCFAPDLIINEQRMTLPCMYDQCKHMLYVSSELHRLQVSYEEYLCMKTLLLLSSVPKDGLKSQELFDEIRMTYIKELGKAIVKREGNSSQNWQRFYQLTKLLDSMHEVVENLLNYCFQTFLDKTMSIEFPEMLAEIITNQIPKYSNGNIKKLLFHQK

CCC(C(=O)Nc1nccs1)(C(F)(F)F)C(F)(F)F
inactive: activity change, negative = inhibition [1] 0.462% | activity change, negative = inhibition [2] 11.5% | activity, negative = inhibition [3] -9.76% | Potency [4] > 20.6 µM

C=CCOc1nc2c(c(=O)n(C)c(=O)n2C)n1Cc1ccc(Cl)cc1Cl
inactive: activity change, negative = inhibition [1] 4.26% | activity change, negative = inhibition [2] -9.88% | activity, negative = inhibition [3] -16.6% | Potency [4] > 20.6 µM

CCCC(=O)N1CCN(c2nc(CC(C)C)c3c(c2C#N)CCC3)CC1
inactive: activity change, negative = inhibition [1] -11.7% | activity change, negative = inhibition [2] -18.4% | activity, negative = inhibition [3] -1.27% | Potency [4] > 20.6 µM

COc1ccc(C=NCCCN2CCOCC2)cc1
inactive: activity change, negative = inhibition [1] -8.54% | activity change, negative = inhibition [2] -2.1% | activity, negative = inhibition [3] -3.86% | Potency [4] > 20.6 µM

Cc1ccc(N(CN2C(=O)C3CC=CCC3C2=O)C(=O)c2ccco2)cc1Cl (stereo not given)
inactive: activity change, negative = inhibition [1] -4.76% | activity change, negative = inhibition [2] 9.09% | activity, negative = inhibition [3] -11% | Potency [4] > 20.6 µM

COC(=O)[C@@H](N)Cc1ccc(O)cc1
inactive: activity change, negative = inhibition [1] -11% | activity change, negative = inhibition [2] -26% | activity, negative = inhibition [3] -6.81% | Potency [4] > 20.6 µM

Clc1cccc(-c2nn3c(-c4cccc(Cl)c4)nnc3s2)c1
inactive: activity change, negative = inhibition [1] -10.3% | activity change, negative = inhibition [2] 1.34% | activity, negative = inhibition [3] 2.11% | Potency [4] > 20.6 µM

COc1ccc(C(=O)N2CCC(N3CCN(c4ccccc4)CC3)CC2)cc1OC
inactive: activity change, negative = inhibition [1] 11.1% | activity change, negative = inhibition [2] 20.4% | activity, negative = inhibition [3] -1.54% | Potency [4] > 20.6 µM

CCOC(=O)C1CCN(c2ncnc3c2cnn3-c2ccc(Cl)cc2)CC1
inactive: activity change, negative = inhibition [1] 0.357% | activity change, negative = inhibition [2] -16.1% | activity, negative = inhibition [3] 4.03% | Potency [4] > 20.6 µM

Oc1oc(-c2ccccc2)nc1C=NCc1ccncc1
inactive: activity change, negative = inhibition [1] 1.8% | activity change, negative = inhibition [2] -8.61% | activity, negative = inhibition [3] 22.7% | Potency [4] > 20.6 µM

C=C1[C@@H](C)C2[C@H](Cc3ccccc3)NC(=O)[C@]23OC(=O)CC[C@H](O)CCC[C@H](C)C/C=C/[C@H]3[C@@H]1O (stereo not given in full)
active: activity change, negative = inhibition [1] -80.8%
inactive: activity change, negative = inhibition [2] -7.27% | activity, negative = inhibition [3] -14.9% | Potency [4] > 20.6 µM

CCC1SC(N)=NC1=O (stereo not given)
inactive: activity change, negative = inhibition [1] 2.7% | activity change, negative = inhibition [2] -3.13% | activity, negative = inhibition [3] -1.83% | Potency [4] > 20.6 µM

O=C1C(=O)N(Cc2cccnc2)C(c2ccccn2)/C1=C(/O)c1ccc(Br)cc1 (stereo not given)
inactive: activity change, negative = inhibition [1] -19.9% | activity change, negative = inhibition [2] 15.2% | activity, negative = inhibition [3] -10.5% | Potency [4] > 20.6 µM

CCOC(=O)C1=C(C)NC(=O)NC1c1ccc2c(c1)OCO2 (stereo not given)
inactive: activity change, negative = inhibition [1] -4.59% | activity change, negative = inhibition [2] -26.9% | activity, negative = inhibition [3] -3.46% | Potency [4] > 20.6 µM

C#CC1CN(Cc2ccccc2)CC(C#C)N1C (stereo not given)
inactive: activity change, negative = inhibition [1] 9.35% | activity change, negative = inhibition [2] -2.08% | activity, negative = inhibition [3] 9.92% | Potency [4] > 20.6 µM

Cn1c(=NCC(O)COc2ccccc2)sc2ccccc21 (stereo not given)
inactive: activity change, negative = inhibition [1] -7.25% | activity change, negative = inhibition [2] -13.4% | activity, negative = inhibition [3] 8.49% | Potency [4] > 20.6 µM

Cc1cc(C)nc(N(C#N)CC(=O)N(c2ccccc2)C(C)C)n1
inactive: activity change, negative = inhibition [1] -11% | activity change, negative = inhibition [2] 4.64% | activity, negative = inhibition [3] 7.49% | Potency [4] > 20.6 µM

COc1ccc(-c2cn3ccsc3n2)cc1
inactive: activity change, negative = inhibition [1] 11.1% | activity change, negative = inhibition [2] 4.22% | activity, negative = inhibition [3] -5.92% | Potency [4] > 20.6 µM

COC(=O)C(NC(=O)c1ccc(F)cc1)(Nc1nc(C)cs1)C(F)(F)F (stereo not given)
inactive: activity change, negative = inhibition [1] -0.49% | activity change, negative = inhibition [2] -21.1% | activity, negative = inhibition [3] -10.7% | Potency [4] > 20.6 µM

COc1cc(C2C(C(C)=O)=C(O)C(=O)N2c2ccc(Br)cn2)ccc1O (stereo not given)
inactive: activity change, negative = inhibition [1] 2.47% | activity change, negative = inhibition [2] -15.5% | activity, negative = inhibition [3] -8.75% | Potency [4] > 20.6 µM

CCNC(=O)N(C)c1nncnc1C(=O)NC
inactive: activity change, negative = inhibition [1] 5.47% | activity change, negative = inhibition [2] 2.38% | activity, negative = inhibition [3] -6.45% | Potency [4] > 20.6 µM

CN(C)c1cccc2c(S(=O)(=O)N3CCOCC3)cccc12
inactive: activity change, negative = inhibition [1] -2.48% | activity change, negative = inhibition [2] -4.98% | activity, negative = inhibition [3] 7.43% | Potency [4] > 20.6 µM

Cc1ccc2[nH]c3c(NCCN4CCOCC4)ncnc3c2c1
inactive: activity change, negative = inhibition [1] -6.77% | activity change, negative = inhibition [2] 7.47% | activity, negative = inhibition [3] 0.396% | Potency [4] > 20.6 µM

O=C(CN1C(=O)c2ccccc2C1=O)OCN1C(=O)c2ccccc2C1=O
inactive: activity change, negative = inhibition [1] 8.86% | activity change, negative = inhibition [2] -11.6% | activity, negative = inhibition [3] 6.85% | Potency [4] > 20.6 µM

O=C(O)c1cc2cccc(S(=O)(=O)N3CCOCC3)c2cc1O
inactive: activity change, negative = inhibition [1] 7.94% | activity change, negative = inhibition [2] 0.851% | activity, negative = inhibition [3] 6.34% | Potency [4] > 20.6 µM
